# Reference: paper PMC7862700, “An all-to-all approach to the identification of sequence-specific readers for epigenetic DNA modifications on cytosine”
# What was measured:
# Experiment in all cases: DAPPL (digital affinity profiling via proximity ligation, sequencing); 10 mM Tris-HCl pH 7.5, 50 mM NaCl, 1 mM DTT, 4% glycerol, room temperature, 30 min; GST-TFs on glutathione beads, 16-mer random dsDNA library, 0.1% formaldehyde crosslink after washing; high values mean tight binding
# FEV = biological target: T1, FEV (Homo sapiens, UniProt Q99581 1-238); details: protein: recombinant; tags: N-terminal GST; dsDNA, one strand shown
# T1 sequence: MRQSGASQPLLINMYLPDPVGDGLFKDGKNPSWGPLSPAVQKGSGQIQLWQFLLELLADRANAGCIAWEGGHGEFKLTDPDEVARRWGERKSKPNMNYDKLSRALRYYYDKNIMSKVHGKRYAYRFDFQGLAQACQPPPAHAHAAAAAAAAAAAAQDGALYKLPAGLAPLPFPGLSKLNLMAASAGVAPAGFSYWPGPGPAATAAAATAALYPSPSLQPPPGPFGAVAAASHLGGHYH
# Procedure, shortened: (§1)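 In yeast, human transcription factors were expressed with a GST fusion, then pulled down on glutathione beads and given DNA barcodes. Pooled with a tag-only sample, they were exposed to 200 nmole of a 16-mer random double-stranded DNA library (Tris/NaCl/DTT/glycerol buffer, room temperature, 30 min), washed, crosslinked with 0.1% formaldehyde, proximity-ligated using BsaI/T4 ligase for 1 h at 37 °C, PCR-amplified and read on an Illumina NextSeq500. Each hexamer's frequency of reads for a factor, divided by the matching frequency for the tag-only sample, gives the binding signal.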
# ETV5 = ETV5 (Homo sapiens, UniProt P41161 1-510); details: protein: recombinant; tags: N-terminal GST; dsDNA, one strand shown
# Chain of ETV5 (P41161 whole entry): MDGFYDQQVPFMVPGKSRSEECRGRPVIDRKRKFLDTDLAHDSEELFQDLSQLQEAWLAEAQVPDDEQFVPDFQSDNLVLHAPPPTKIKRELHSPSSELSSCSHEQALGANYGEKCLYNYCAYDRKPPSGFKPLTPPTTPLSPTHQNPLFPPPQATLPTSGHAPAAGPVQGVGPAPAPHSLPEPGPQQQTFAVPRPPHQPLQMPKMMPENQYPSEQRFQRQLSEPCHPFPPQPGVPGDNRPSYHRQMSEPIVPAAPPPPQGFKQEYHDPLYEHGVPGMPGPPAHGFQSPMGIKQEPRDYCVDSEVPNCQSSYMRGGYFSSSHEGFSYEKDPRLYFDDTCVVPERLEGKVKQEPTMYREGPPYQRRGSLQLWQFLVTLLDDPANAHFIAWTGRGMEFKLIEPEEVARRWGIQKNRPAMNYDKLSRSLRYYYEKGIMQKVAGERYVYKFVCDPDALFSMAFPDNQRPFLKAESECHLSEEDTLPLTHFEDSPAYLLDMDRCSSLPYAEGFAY
# Procedure, shortened: as §1
# HSF1 = HSF1 (Homo sapiens, UniProt Q00613 1-529); details: protein: recombinant; tags: N-terminal GST; chain copies: 3; dsDNA, one strand shown
# Chain of HSF1 (Q00613 whole entry): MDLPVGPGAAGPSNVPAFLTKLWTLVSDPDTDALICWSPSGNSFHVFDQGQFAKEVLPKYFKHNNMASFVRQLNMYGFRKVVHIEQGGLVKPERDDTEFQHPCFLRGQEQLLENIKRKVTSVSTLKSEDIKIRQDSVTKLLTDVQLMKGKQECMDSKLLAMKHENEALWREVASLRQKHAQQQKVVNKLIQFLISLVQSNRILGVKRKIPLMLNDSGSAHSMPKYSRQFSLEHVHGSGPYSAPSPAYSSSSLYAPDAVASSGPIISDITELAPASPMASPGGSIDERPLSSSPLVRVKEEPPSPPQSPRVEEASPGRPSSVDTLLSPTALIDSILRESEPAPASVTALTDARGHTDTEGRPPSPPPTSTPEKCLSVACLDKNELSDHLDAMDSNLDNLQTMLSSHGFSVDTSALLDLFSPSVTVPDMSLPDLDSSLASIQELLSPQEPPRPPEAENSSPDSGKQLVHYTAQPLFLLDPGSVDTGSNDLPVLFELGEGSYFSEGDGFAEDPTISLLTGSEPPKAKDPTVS
# Procedure, shortened: as §1
# SPIC = biological target: T2, SPIC (Homo sapiens, UniProt Q8N5J4 1-248); details: protein: recombinant; tags: N-terminal GST; dsDNA, one strand shown
# T2 sequence: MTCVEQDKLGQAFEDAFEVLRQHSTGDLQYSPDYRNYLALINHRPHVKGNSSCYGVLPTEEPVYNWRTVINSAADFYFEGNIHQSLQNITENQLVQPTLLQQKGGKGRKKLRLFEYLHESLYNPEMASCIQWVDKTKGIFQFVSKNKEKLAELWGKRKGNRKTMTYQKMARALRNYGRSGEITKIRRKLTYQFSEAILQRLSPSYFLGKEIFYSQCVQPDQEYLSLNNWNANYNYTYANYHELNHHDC
# Procedure, shortened: as §1
# ELF4 = ELF4 (Homo sapiens, UniProt Q99607 1-663); details: protein: recombinant; tags: N-terminal GST; dsDNA, one strand shown
# Chain of ELF4 (Q99607 whole entry): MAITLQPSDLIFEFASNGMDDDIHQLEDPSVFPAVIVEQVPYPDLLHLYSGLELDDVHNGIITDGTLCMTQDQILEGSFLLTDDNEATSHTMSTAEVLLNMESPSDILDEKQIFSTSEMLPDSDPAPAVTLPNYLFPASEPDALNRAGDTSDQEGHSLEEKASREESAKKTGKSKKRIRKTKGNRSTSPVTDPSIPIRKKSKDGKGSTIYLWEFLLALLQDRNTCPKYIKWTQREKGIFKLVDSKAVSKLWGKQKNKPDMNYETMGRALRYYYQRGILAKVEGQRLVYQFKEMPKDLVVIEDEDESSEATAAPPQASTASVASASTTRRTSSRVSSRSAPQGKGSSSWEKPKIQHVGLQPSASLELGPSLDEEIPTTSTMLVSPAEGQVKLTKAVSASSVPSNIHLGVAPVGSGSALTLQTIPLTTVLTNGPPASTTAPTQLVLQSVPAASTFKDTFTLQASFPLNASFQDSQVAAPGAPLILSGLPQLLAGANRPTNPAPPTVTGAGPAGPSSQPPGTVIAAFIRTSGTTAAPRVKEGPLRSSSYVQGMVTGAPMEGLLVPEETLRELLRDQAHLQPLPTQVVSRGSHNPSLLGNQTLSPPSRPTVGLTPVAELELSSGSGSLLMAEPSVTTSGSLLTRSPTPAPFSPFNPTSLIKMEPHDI
# Procedure, shortened: as §1
# ELK4 = biological target: T3, ELK4 (Homo sapiens, UniProt P28324-2 1-405); details: protein: recombinant; tags: N-terminal GST; dsDNA, one strand shown
# T3 sequence: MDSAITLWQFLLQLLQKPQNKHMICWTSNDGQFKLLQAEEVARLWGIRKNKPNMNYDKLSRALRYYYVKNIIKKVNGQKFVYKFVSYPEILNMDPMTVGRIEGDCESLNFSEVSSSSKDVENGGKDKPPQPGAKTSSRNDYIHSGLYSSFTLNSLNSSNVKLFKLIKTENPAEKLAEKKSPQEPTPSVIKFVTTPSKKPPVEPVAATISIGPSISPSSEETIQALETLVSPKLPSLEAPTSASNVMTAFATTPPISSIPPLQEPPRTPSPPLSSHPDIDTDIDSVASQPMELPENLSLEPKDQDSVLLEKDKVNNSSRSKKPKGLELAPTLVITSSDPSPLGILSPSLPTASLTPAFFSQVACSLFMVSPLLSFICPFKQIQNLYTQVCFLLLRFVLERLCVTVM
# Procedure, shortened: as §1
# ETV2 = biological target: T4, ETV2 (Homo sapiens, UniProt O00321 1-342); details: protein: recombinant; tags: N-terminal GST; dsDNA, one strand shown
# T4 sequence: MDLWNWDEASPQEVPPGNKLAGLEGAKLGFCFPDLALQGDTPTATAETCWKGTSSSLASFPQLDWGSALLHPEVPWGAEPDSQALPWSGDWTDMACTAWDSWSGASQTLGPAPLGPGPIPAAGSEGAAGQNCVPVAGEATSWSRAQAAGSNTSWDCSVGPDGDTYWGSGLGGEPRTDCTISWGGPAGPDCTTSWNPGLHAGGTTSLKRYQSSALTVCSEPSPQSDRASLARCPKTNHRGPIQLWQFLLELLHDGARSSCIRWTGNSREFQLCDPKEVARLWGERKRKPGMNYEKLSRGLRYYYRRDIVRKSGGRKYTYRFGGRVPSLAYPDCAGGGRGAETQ
# Procedure, shortened: as §1
# ELF3 = biological target: T5, ELF3 (Homo sapiens, UniProt P78545 1-371); details: protein: recombinant; tags: N-terminal GST; dsDNA, one strand shown
# T5 sequence: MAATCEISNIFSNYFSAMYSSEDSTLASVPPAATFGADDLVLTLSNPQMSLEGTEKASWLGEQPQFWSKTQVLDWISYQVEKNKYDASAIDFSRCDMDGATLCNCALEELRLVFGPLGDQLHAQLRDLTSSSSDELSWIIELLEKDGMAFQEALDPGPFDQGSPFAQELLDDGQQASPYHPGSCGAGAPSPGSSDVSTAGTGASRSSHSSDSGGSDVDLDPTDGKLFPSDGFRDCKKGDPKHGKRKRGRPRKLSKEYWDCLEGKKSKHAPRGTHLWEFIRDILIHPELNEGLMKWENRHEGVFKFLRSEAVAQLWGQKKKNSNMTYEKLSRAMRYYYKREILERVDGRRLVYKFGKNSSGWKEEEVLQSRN
# Procedure, shortened: as §1
# CRX = CRX (Homo sapiens, UniProt O43186 1-299); details: protein: recombinant; tags: N-terminal GST; dsDNA, one strand shown
# Chain of CRX (O43186 whole entry): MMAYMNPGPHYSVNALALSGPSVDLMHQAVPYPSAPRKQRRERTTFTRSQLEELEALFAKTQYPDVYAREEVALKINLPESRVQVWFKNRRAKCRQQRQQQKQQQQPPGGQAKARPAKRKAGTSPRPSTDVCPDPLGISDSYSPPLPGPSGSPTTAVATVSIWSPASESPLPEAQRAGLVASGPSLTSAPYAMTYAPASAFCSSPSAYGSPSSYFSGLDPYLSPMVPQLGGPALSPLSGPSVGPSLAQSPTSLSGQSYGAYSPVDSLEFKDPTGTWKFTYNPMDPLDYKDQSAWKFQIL
# Procedure, shortened: as §1
# ETV1 = ETV1 (Homo sapiens, UniProt P50549 1-477); details: protein: recombinant; tags: N-terminal GST; dsDNA, one strand shown
# Chain of ETV1 (P50549 whole entry): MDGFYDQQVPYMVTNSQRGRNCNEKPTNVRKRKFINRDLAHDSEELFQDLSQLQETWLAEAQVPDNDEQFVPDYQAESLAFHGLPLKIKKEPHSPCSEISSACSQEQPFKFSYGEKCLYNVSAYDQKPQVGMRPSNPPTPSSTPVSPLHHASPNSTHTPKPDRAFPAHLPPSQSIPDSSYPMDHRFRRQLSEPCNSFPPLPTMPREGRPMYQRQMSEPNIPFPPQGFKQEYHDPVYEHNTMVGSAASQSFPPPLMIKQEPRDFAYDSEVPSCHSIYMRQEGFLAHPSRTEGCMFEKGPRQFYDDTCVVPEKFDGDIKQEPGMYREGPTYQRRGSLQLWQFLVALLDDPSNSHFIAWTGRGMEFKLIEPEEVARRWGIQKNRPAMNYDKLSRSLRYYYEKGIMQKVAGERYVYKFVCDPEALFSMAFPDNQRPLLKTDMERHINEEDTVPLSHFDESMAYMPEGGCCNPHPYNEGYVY
# Procedure, shortened: as §1
# ERF = biological target: T6, ERF (Homo sapiens, UniProt P50548 1-548); details: protein: recombinant; tags: N-terminal GST; dsDNA, one strand shown
# T6 sequence: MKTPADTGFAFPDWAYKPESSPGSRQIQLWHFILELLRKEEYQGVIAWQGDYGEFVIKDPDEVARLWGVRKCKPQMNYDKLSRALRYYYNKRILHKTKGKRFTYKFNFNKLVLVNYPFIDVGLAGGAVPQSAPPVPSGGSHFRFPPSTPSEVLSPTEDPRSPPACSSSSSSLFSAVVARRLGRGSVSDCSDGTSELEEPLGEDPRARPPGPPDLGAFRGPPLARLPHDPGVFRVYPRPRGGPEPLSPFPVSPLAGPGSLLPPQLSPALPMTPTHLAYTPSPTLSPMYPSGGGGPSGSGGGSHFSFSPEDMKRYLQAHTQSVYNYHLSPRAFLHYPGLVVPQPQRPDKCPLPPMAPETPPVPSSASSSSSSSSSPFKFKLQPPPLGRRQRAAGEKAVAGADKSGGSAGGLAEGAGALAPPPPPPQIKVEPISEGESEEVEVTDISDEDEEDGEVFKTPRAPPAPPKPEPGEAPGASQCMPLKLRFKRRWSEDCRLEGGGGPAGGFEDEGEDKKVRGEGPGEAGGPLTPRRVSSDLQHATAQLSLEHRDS
# Procedure, shortened: as §1
# ETV3L = biological target: T7, ETV3L (Homo sapiens, UniProt Q6ZN32 1-361); details: protein: recombinant; tags: N-terminal GST; dsDNA, one strand shown
# T7 sequence: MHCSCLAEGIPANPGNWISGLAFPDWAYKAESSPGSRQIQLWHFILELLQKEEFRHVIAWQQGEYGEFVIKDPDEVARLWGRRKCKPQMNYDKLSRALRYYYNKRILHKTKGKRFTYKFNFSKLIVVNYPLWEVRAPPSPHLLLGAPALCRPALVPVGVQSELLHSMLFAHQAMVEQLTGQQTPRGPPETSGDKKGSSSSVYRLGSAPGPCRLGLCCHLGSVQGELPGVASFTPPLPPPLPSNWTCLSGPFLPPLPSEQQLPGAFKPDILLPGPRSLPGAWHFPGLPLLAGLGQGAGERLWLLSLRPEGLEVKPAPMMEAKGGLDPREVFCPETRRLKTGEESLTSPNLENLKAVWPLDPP
# Procedure, shortened: as §1
# ETS2 = biological target: T8, ETS2 (Homo sapiens, UniProt P15036 1-469); details: protein: recombinant; tags: N-terminal GST; dsDNA, one strand shown
# T8 sequence: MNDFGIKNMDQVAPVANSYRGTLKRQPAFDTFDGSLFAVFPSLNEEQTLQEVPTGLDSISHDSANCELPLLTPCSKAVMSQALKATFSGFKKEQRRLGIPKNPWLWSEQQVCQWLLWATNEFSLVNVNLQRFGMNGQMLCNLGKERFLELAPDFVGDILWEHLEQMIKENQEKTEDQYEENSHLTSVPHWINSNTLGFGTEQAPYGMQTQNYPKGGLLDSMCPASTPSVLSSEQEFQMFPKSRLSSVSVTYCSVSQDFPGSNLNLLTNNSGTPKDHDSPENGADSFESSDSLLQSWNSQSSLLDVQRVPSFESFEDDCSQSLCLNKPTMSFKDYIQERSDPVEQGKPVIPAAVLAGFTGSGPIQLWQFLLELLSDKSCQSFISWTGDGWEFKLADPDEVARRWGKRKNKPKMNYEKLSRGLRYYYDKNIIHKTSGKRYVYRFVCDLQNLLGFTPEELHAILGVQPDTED
# Procedure, shortened: as §1
# SPDEF = biological target: T9, SPDEF (Homo sapiens, UniProt O95238 1-335); details: protein: recombinant; tags: N-terminal GST; dsDNA, one strand shown
# T9 sequence: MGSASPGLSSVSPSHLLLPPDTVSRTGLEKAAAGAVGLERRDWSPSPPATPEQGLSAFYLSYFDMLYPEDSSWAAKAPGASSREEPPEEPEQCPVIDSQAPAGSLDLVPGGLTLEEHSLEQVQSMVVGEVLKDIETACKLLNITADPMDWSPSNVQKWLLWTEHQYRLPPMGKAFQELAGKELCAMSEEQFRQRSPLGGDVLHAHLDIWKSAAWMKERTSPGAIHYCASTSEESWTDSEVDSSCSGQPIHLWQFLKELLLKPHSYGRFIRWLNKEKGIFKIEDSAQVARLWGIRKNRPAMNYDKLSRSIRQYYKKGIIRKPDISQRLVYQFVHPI
# Procedure, shortened: as §1
# ETV7 = biological target: T10, ETV7 (Homo sapiens, UniProt Q9Y603 1-341); details: protein: recombinant; tags: N-terminal GST; dsDNA, one strand shown
# T10 sequence: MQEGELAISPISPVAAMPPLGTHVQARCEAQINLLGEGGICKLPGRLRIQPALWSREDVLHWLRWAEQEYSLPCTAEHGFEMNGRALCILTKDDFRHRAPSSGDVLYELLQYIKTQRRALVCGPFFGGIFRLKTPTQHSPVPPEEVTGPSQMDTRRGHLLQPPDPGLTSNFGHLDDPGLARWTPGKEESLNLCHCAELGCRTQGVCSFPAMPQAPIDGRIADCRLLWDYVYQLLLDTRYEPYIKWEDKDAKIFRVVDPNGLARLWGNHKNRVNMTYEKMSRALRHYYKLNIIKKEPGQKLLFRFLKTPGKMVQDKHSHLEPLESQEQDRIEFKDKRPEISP
# Procedure, shortened: as §1
# ELF5 = biological target: T11, ELF5 (Homo sapiens, UniProt Q9UKW6-2 1-255); details: protein: recombinant; tags: N-terminal GST; dsDNA, one strand shown
# T11 sequence: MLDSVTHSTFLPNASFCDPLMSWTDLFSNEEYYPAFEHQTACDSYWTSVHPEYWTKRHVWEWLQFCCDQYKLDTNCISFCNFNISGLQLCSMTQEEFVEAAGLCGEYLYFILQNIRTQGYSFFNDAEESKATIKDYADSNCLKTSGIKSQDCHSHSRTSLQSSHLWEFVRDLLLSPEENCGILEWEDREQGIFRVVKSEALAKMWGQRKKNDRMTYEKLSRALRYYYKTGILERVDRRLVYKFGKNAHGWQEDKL
# Procedure, shortened: as §1
# ETV3 = biological target: T12, ETV3 (Homo sapiens, UniProt P41162-2 1-143); details: protein: recombinant; tags: N-terminal GST; dsDNA, one strand shown
# T12 sequence: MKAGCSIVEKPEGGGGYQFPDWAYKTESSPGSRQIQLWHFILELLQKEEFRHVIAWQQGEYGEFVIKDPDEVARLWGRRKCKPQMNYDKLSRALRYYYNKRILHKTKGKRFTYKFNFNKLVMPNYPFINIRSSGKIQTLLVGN
# Procedure, shortened: as §1
# ETV6 = ETV6 (Homo sapiens, UniProt P41212 1-452); details: protein: recombinant; tags: N-terminal GST; dsDNA, one strand shown
# Chain of ETV6 (P41212 whole entry): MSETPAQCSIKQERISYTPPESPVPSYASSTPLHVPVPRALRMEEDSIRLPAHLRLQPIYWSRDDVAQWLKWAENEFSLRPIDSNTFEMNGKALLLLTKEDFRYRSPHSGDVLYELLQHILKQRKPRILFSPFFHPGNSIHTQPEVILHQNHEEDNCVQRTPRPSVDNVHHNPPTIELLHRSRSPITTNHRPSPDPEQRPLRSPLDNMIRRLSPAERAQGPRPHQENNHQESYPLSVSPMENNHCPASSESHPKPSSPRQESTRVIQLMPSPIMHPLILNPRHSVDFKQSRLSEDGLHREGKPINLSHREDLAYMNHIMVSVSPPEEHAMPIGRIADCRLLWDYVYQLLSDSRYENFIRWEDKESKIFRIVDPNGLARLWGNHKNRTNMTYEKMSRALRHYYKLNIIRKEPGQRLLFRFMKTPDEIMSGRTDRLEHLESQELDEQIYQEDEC
# Procedure, shortened: as §1
sequence,measurement,setting,value
CAACTA,binding signal,FEV,"1.27 fold enrichment (6-mer frequency, TF over GST control)"
same,binding signal,ETV5,"1.26 fold enrichment (6-mer frequency, TF over GST control)"
same,binding signal,HSF1,"1.2 fold enrichment (6-mer frequency, TF over GST control)"
same,binding signal,SPIC,"1.22 fold enrichment (6-mer frequency, TF over GST control)"
same,binding signal,ELF4,"1.31 fold enrichment (6-mer frequency, TF over GST control)"
same,binding signal,ELK4,"1.24 fold enrichment (6-mer frequency, TF over GST control)"
same,binding signal,ETV2,"1.18 fold enrichment (6-mer frequency, TF over GST control)"
same,binding signal,ELF3,"1.32 fold enrichment (6-mer frequency, TF over GST control)"
same,binding signal,CRX,"1.24 fold enrichment (6-mer frequency, TF over GST control)"
same,binding signal,ETV1,"1.24 fold enrichment (6-mer frequency, TF over GST control)"
same,binding signal,ERF,"1.24 fold enrichment (6-mer frequency, TF over GST control)"
same,binding signal,ETV3L,"1.29 fold enrichment (6-mer frequency, TF over GST control)"
same,binding signal,ETS2,"1.3 fold enrichment (6-mer frequency, TF over GST control)"
same,binding signal,SPDEF,"1.32 fold enrichment (6-mer frequency, TF over GST control)"
same,binding signal,ETV7,"1.24 fold enrichment (6-mer frequency, TF over GST control)"
same,binding signal,ELF5,"1.26 fold enrichment (6-mer frequency, TF over GST control)"
same,binding signal,ETV3,"1.2 fold enrichment (6-mer frequency, TF over GST control)"
same,binding signal,ETV6,"1.25 fold enrichment (6-mer frequency, TF over GST control)"
